ATXN viability: reduces viability in counter-screen for ATXN expression inhibitors; S2 cells (HEK-293 line with an ATXN2-luciferase reporter) viability, CellTiter-Fluor protease fluorescence, 24 h; Potency, µM (highest dose often 56.7 µM), actives largely listed as cytotoxic; 400,000 tested, 0.49% active; AID 651635; also: nearly all actives have a fitted effect of over 40% in size
KB-V1 cytotox: KB-V1 MDR subline cytotoxicity. 400,000 tested, 3.4% active. Potency, µM (titrated, usually from 46.1 µM), usual class: cytotoxic. KB-V1 MDR cells viability, CellTiter-Glo, 72 h; also: % is scaled to controls: 0 for no effect and ±100 for the full control effect; nearly all actives have a fitted effect of over 60% in size
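Following 72 h at 37 degrees C with compound, KB-V1 cell viability was read by CellTiter-Glo luminescence, medium being phenol-red-free DMEM plus 10% FBS; concentration-response parameters came from normalized, curve-fitted qHTS data.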
ATXN2 expr inh: ATXN2 expression inhibition; HEK-293 ATXN2-luciferase reporter, luminescence, 24 h; Potency, µM (titrated, usually from 57 µM), for the others: at the top dose activity change, negative = inhibition, hits mostly inhibitors; 360,000 tested, 0.72% active; AID 1745845; also: % is scaled to controls: 0 for no effect and ±100 for the full control effect; nearly all actives have a fitted effect of over 55% in size
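qHTS (up to 57 uM final) was run with 24 h compound exposure of reporter cells at 37 °C. Each well was multiplexed: SteadyGlo luminescence measured ATXN2-luciferase expression after a fluorogenic Gly-Phe-AFC viability readout (25 uM final).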
HepG2 tox: counter-screen for TGF-b inhibitors: cytotoxicity in HepG2 cells. AID 588856. HepG2 CAGA-GFP viability, ATP luminescence, 18 h. Potency, µM (series often up to 46.1 µM), inactives show top-dose activity change, negative = cytotoxicity, actives largely listed as cytotoxic. 410,000 tested, 0.76% active
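HepG2 CAGA-GFP cells (1000/well, DMEM with 1% FBS) received compound, then TGF-beta at 500 pg/mL final, and were incubated 18 hours at 37 degrees C. Viability was read by CellTiter-Glo luminescence. Media-only wells were set as complete cell-killing and DMSO as no toxicity.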
TGFb inhibitor: TGF-b pathway inhibition. HepG2 CAGA-GFP TGF-b/SMAD3 reporter, GFP fluorescence, 18 h; TGF-beta stimulated, 500 pg/mL final. Potency, µM (titrated, usually from 46.1 µM), for inactives: top-dose activity, negative = inhibition, usual class: inhibitors. AID 588855. 410,000 tested, 1.2% active; also: % is scaled to controls: 0 for no effect and ±100 for the full control effect; nearly all actives have a fitted effect of over 65% in size
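HEPG2 CAGA-GFP cells (1000/well, DMEM with 1% FBS) were pre-incubated 2 h at 37 degrees C, given compound by pin tool, then stimulated with TGF-beta at 500 pg/mL final for 18 h before per-cell GFP fluorescence imaging.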
KB-3-1 cytotox: kills parental KB-3-1 adenocarcinoma cells; KB-3-1 viability, CellTiter-Glo ATP luminescence, 72 h; Potency, µM (doses to about 46.1 µM), actives largely listed as cytotoxic; 400,000 tested, 1.4% active; also: % is scaled to controls: 0 for no effect and ±100 for the full control effect; nearly all actives have a fitted effect of over 60% in size
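Here the drug-naive KB-3-1 line serves as comparator for MDR sub-line selectivity; cells received compound titrations, 72 h at 37 °C, then CellTiter-Glo readout.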
Starred values were filed as active, the others as inactive; i = inactive; ? = inconclusive; . = not tested or not shown; [ ] = another dose, or the depositor's remark. Hits are enriched below; roughly 5.9% of the tested compounds scored in any of these assays. Calls follow the shape of the dose curve; as a rule, active = well fitted curve in the direction sought with a large enough effect; inconclusive = small, poorly fitted or top-dose-only effect, or another doubt; inactive = no such curve, though single readings can be large; an effect the other way counts as inactive or inconclusive. Potency is read from the fitted curve at half-maximal effect.

SMILES | ATXN viability | KB-V1 cytotox | ATXN2 expr inh | HepG2 tox | TGFb inhibitor | KB-3-1 cytotox
CC(=O)c1ccc(NC(=O)CSc2nnc3ccc(-c4ccc(Br)cc4)nn23)cc1 | . | . | . | -19.9% | -26.7% | .
Cc1ccc(-c2nc3ccccc3o2)cc1NC(=O)COc1ccccc1C | . | ? | . | 19.8% | 32.9% | i
Cn1ccsc1=NC(=O)c1ccccc1F | i | i | -4.7%[11.3 µM] | 8.0% | -10.0% | i
COc1cc2cc(OC(C)=O)c3cc4c(cc3c2c(OC)c1OC)OCO4 | i | i | 8.8% | . | . | i
O=c1ccn([C@@H]2O[C@H](CO)[C@H](O)[C@@H]2F)c(=O)[nH]1 | . | . | -8.9% | . | . | .
CCc1cccc2c(CCO)c[nH]c12 | i | . | 17.5% | . | . | .
CCCc1nc2c(C)cc(Br)cn2c1Cc1ccccc1C(F)(F)F | ? | i | ? | 10µM* | ? | i
CC[C@H](C)Cc1cn([C@@H](CCCN=C(NC(=O)OC(C)(C)C)NC(=O)OC(C)(C)C)C(=O)NCCCCCCCCCCC(=O)N2CCN(C(=O)OC(C)(C)C)CC2)nn1 | 17.8µM* | i | ? | -34.7% | ? | ?
COc1cc(/C=C/C(=O)OCC(=O)NCc2ccc(F)cc2)ccc1O | i | 16.4µM* | -9.0% | -4.6% | 1.6% | ?
Cc1ccc(NS(=O)(=O)c2cc(C(=O)Nc3cccc([N+](=O)[O-])c3)ccc2C)cc1 | i | 14.6µM* | -26.6% | -1.9% | ? | i
O=S(=O)(Nc1ccc(Cc2ccncc2)cc1)c1ccc(Br)s1 | i | 14.6µM* | -10.0% | -8.0% | -13.4% | ?
CC(Sc1nnc(-c2ccco2)n1-c1ccccc1)C(=O)NCC1CCCO1 (centres undefined) | i | 20.6µM* | 0.3% | 5.5% | -7.1% | i
O=C(CSCc1c(Cl)cccc1Cl)Nc1ccc2c(c1)OCCO2 | i | 10.3µM* | 9.4% | -28.8% | -26.6% | ?
N=c1c2c(-c3ccccc3)c(-c3ccccc3)n(Cc3ccco3)c2ncn1CCCn1ccnc1 | ? | 16.4µM* | -25.9% | -80.2% | ? | ?
CCc1ccc(-c2nc3c(c(SCc4ccccc4F)n2)Cc2c(CO)cnc(C)c2O3)cc1 | i | i | 10.3% | -1.5% | -16.4% | i
COc1cc(OC)c(/C=C/c2ccc3ccccc3n2)c(OC)c1 | . | i | . | -32.8% | ? | 0.517µM*
O=C(Nc1cnc2ccccc2c1)c1cccnc1 | i | i | -10.2% | 1.3% | -1.0% | ?
CC(C)C/C=C1\CCc2c([nH]c3ccccc23)C1=O | i | i | 45.8% | -3.3% | 0.9% | i
COc1cc(C)ccc1S(=O)(=O)N1CCN(C23CC4CC(CC(C4)C2)C3)CC1 | i | 13µM* | ? | -23.5% | -5.8% | i
COc1cccc(CNc2nc3ccccc3c3nc(-c4cccc(C)c4)nn23)c1 | . | . | . | -14.8% | 0.0% | .
COc1ccc(CN2CCc3c(c(=O)n4ncc(C(=O)N5CCN(c6ccc(F)cc6)CC5)c4n3C)C2)cc1 | i | i | -30.0% | -30.4% | ? | ?
CCN(CC)CCNC(=O)c1c(C)n(-c2ccccc2)c2cc(Br)c(OC)cc12 | ? | i | ? | 20µM* | ? | ?
Cc1ccc(S(=O)(=O)c2nc(-c3cccs3)oc2SCc2ccc(F)cc2)cc1 | ? | i | 6.5% | -22.2% | -1.7% | i
CCOc1ccc(-c2c(C(=O)N/N=C/c3sccc3C)nnn2-c2nonc2N)cc1 | ? | i | -17.0% | 0.7% | -8.7% | i
O=C(C[n+]1ccnc2ccccc21)c1ccc(Cl)cc1 | . | i | . | -12.1% | -29.8% | i
COc1cc(/C=C/C(C)=O)cc(OC)c1OC | i | i | 35.4% | 18.0% | 0.0% | 23.1µM*
Nc1nn(-c2ccccc2)c(N)c1N=Nc1ccccc1F | ? | 4.61µM* | 50.9% | 4.7% | -25.1% | ?
O=C(NCc1ccc(F)cc1)c1ccc2c(O)c(S(=O)(=O)c3ccccc3)c(=O)[nH]c2c1 | i | i | 5.2% | 2.7% | -24.0% | i
O=C(N=Nc1c(O)[nH]c2ccc(Br)cc12)c1cc(-c2cccs2)nc2ccccc12 | 10µM* | ? | 11.2µM* | -39.7% | -3.5% | ?
